Source: PubChem BioAssay (National Center for Advancing Translational Sciences (NCATS))
This excerpt belongs to a sample that is enriched for hits.
TDP1 cell CPT: DT40-hTDP1 cell growth loss with CPT. chicken DT40 Tdp1-/-;hTDP1 cells + 20 nM CPT, ATP luminescence, 48 h. Potency, µM (doses to about 46.2 µM), usual class: inhibitors. actives 12% (n = 420,000); note: nearly all actives have a fitted effect of over 55% in size
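Cell growth measured by CellTiter-Glo luminescence after a minimum 48 h, 37 C compound exposure with 20 nM CPT in Tdp1-knockout DT40 cells stably expressing hTDP1, seeded 400/well; qHTS titration format.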
12-LOX inh: ALOX12 (human) lipoxygenase inhibition | purified 12hLO, xylenol orange hydroperoxide absorbance | actives 1.1% (n = 580,000) | Potency, µM (top dose mostly 108 µM), most hits filed as inhibitors | P18054
Target sequence (P18054 whole entry, looked up): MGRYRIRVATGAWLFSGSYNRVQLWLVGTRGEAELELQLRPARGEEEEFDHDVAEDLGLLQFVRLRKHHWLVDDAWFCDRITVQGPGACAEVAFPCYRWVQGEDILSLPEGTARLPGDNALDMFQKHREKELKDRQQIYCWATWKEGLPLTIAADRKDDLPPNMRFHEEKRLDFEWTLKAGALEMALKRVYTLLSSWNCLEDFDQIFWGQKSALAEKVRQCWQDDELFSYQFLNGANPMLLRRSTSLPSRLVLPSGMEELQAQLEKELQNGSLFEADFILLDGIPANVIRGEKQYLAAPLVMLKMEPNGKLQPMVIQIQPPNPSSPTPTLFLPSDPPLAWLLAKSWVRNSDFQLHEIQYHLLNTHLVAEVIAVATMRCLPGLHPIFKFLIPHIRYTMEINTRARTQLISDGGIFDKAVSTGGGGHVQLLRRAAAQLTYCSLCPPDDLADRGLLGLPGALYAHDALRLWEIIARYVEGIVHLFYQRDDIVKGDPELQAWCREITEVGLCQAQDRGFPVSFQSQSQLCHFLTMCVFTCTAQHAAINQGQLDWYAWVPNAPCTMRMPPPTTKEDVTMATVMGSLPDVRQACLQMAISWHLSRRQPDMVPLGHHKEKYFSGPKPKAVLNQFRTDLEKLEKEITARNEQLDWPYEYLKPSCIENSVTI
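Purified human 12hLO (150 nM final) in 25 mM Hepes, 0.01% Triton X-100, pH 7.0 was preincubated 15 min at room temperature with compound. Then 40 uM arachidonic acid was added, 30 min. Hydroperoxide was read by Fe-XO absorbance ratio 573/405 nm.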
DT40 TDP1 no CPT: qHTS for Inhibitors of human tyrosyl-DNA phosphodiesterase 1 (TDP1): qHTS in cells in absence of CPT; DT40 Tdp1-/- hTDP1 cells, no CPT, ATP luminescence, 48 h; Potency, µM (doses to about 46.2 µM), hits mostly inhibitors; actives 15% (n = 420,000); AID 686978, 2013; note: nearly all actives have a fitted effect of over 55% in size
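Growth of hTDP1-complemented DT40 Tdp1-knockout cells is measured by ATP luminescence after at least 48 hr compound exposure at 37 °C, with DMSO substituting for the 20 nM CPT used in the parallel screen.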
IL1B secr inh: blocks inflammasome-driven IL-1 beta release. THP-1 LPS/ATP IL-1B secretion, AlphaLISA, 16 h; hits give low values. AID 743279. actives 4.7% (n = 360,000). activity change, % at 57.5 µM; in the data active = activity change below about -50%; inconclusive = mostly about -30% to -49%
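THP-1 cells pretreated 1 hr with compounds (up to 57.5 uM final), then stimulated with LPS (250 ng/mL final) plus ATP (1.25 mM final); secreted IL-1B measured by AlphaLISA after 16 hr, decreased signal indicating inhibition.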
HT1080 IDH1KD tx: toxicity to HT-1080 IDH1 knockdown cells (counter line); HT-1080 IDH1 knockdown viability, ATP luminescence, 48 h; Potency, µM (top dose mostly 46.1 µM), most hits filed as cytotoxic; actives 2% (n = 360,000); AID 686971
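Using the IDH1-knockdown HT-1080 line run in the same batch and compound series as the NT line, viability after 48 h at 37 °C was determined by CellTiter-Glo luminescence and expressed as % activity.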
HT1080-NT tox: kills 2HG-producing HT-1080-NT fibrosarcoma cells. HT-1080-NT fibrosarcoma viability, CellTiter-Glo ATP luminescence, 48 h. Potency, µM (top dose mostly 46.1 µM), most hits filed as cytotoxic. actives 1.6% (n = 360,000). AID 686970;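 note: NT is the 2HG producing partner of a matched IDH1 knockdown line; nearly all actives have a fitted effect of over 55% in size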
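Viability of the 2HG-overproducing fibrosarcoma line after 48 hours of compound exposure at 37 degrees C was determined by luminescence with CellTiter-Glo, and concentration-effect curves were then fitted and categorized.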
Hits are given with their value; n = inactive; u = inconclusive; x = no result shown; [ ] = dose if it differs, or a comment. Unless noted, calls come from the whole dose curve; as a rule, active = well fitted curve in the direction sought with a large enough effect; inconclusive = small, poorly fitted or top-dose-only effect, or another doubt; inactive = no such curve, though single readings can be large; an effect the other way counts as inactive or inconclusive.

SMILES	TDP1 cell CPT	12-LOX inh	DT40 TDP1 no CPT	IL1B secr inh	HT1080 IDH1KD tx	HT1080-NT tox
O=C(O)CSc1cc(C(F)(F)F)nc(-c2ccccn2)n1	n	n	n	n	n	n
COc1cccc(N2[C@@H](CC(C)=O)c3ccc(/C=C/C(C)=O)cc3S2(=O)=O)c1	5.2µM	n	5.2µM	-100	u	n
COc1ccc(N(C(C)C(=O)N/N=C/c2ccc(OC)c(OC)c2)S(C)(=O)=O)cc1 (configuration not stated)	u	n	n	n	n	n
CCc1c(C)c2cc3c(c(C)c2oc1=O)OCN(CCc1ccccc1F)C3	13µM	u	16.4µM	x	x	x
CCOC(=O)C(=O)c1csc(NC(=O)CCSc2ccc(C)cc2)n1	n	n	n	n	n	n
COc1ccccc1CNc1nc(-c2cccc(C#N)c2)nc2ccccc12	u	n	u	x	x	x
COC(=O)c1ccc(NC(=O)CSc2nc3ccc(OC)cc3[nH]2)cc1	23µM	n	23µM	x	x	x
Cc1cc(NC(=O)c2ccc(C)s2)n(-c2nc3ccccc3[nH]2)n1	u	n	21µM	n	n	n
O=C(Nc1cccc(S(=O)(=O)N2CCCCC2)c1)c1ccc(S(=O)(=O)C(F)F)cc1	u	n	u	-82	n	n
COc1cccc(S(=O)(=O)Nc2ccc(C(=O)Nc3ccncc3)cc2)c1	13µM	n	u	n	n	n
C=C1/C=C(\C)C(C)(O)CC(O)CC(=O)C(O)C(O)C(C)CC(C)OC(=O)/C(C)=C/CC/C=C/C(OC)C(O)CC(C)C1 (configuration not stated)	u	x	u	-53	n	n
Oc1[nH]c2ccccc2c1N=Nc1ncnc2c1oc1ccccc12	x	n	x	x	x	x
O=C(CNc1cccc2ccccc12)N/N=C/C=C/c1ccco1	n	32µM	u	u	n	n
O=C(NCCc1nnc2n1CCN(Cc1ccsc1)CC2)c1ccc(F)cc1	n	n	n	x	x	x
COc1cccc(CC(=O)N2CCN(C(=O)c3nnn4c3COC(c3ccc(C)cc3)C4)CC2)c1 (configuration not stated)	x	n	x	x	x	x
CC(Sc1ncnc2ccccc12)C(=O)NC1CCCC1 (configuration not stated)	x	n	x	x	x	x
O=C(Nc1ccccc1)C1Cc2c(-c3cccc(F)c3)ccnc2O1 (configuration not stated)	20.6µM	n	u	-62.7	n	n
Cc1nc(Oc2cccc(F)c2)c2c3c(sc2n1)CCC3	x	n	x	x	x	x
COc1ccc(NC(=O)N2CC(N(C3CCOCC3)S(C)(=O)=O)C2)c(C)c1	x	n	x	x	x	x
Cn1c(=O)n(C)c2cc(N3CCOCC3)c(NS(=O)(=O)c3cccc(C#N)c3)cc21	18µM	u	u	x	x	x
CCc1cnc2c(c1SCC(=O)NCc1ccccc1)c(=O)n(C)c(=O)n2C	11.6µM	n	u	x	x	x
N#Cc1cccc(C(=O)NC2CCN(c3cc(-c4ccc(F)cc4)[nH]n3)C2)c1 (configuration not stated)	x	n	x	x	x	x
Cc1onc(-c2c(F)cccc2Cl)c1C(=O)OCC(=O)c1c(N)n(C)c(=O)n(C)c1=O	u	n	u	n	n	u
Cc1ccc(C)c(N2N=C(C(=O)Nc3ccccc3N3CCCC3)CCC2=O)c1	u	n	21µM	n	u	u
Cc1ccc(C)c(CNC(=O)c2sc3ncnc(N(C)C4CCCCC4)c3c2C)c1	23µM	n	u	x	x	x
Cc1ccc(CCNC(=O)c2ccc(CNS(=O)(=O)c3ccc(F)cc3)cc2)cc1	13µM	n	6.5µM	x	x	x
Cc1c(O)ccc(C(=O)CN2CCN(c3ccc(F)cc3)CC2)c1O	u	u	16µM	n	n	n
CCOC(=O)c1cnc(Nc2nc3ccccc3o2)nc1CSC(=S)N(CC)CC	0.15µM	n	0.15µM	n	n	n
CSCCC(=O)NC1CCCN(CCc2ccccc2)C1 (configuration not stated)	n	u	n	n	n	n
CC(=O)Nc1cccc(NC(=O)Cc2nc(-c3ccccc3)sc2-c2ccc(C)cc2)c1	u	n	u	n	u	n
